A selection: hits, their analogues and other compounds. The true share with any hit is near 1.7%.
TNFa cytotox = cytotoxicity in TNFa-stimulated HUVEC, primary screen, cytotoxicity control for VCAM1 expression modulator project, imaging, Hoechst nuclei count; AID 848, 2007; cell count reduction, % at 2 µM; hit rate 0.17% among 93,000; HUVEC TNFalpha-stimulated, Hoechst cell count;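 active = cell count reduction exceeding the screen mean by over 5 SD, scaled to untreated wells per plate, cut at about 78% in these data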;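 also: cells counted after 24 h of TNF alpha exposure following the 1 h pretreatment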
E-sel TNF inh = E-selectin induction blockers in HUVEC – imaging, immunofluorescence, high content, primary screen. inhibition, % at 2 µM. hit rate 0.71% among 120,000. HUVEC TNFa-induced E-selectin immunofluorescence. AID 1246, 2008;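 active = inhibition above the batch mean plus 3 SD, and confirmed as a hit on visual image review, cut at about 43% in these data; inconclusive = passes the inhibition cutoff but fails visual image review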
VCAM1 TNFa inh = inhibitors of TNFa-induced VCAM1 expression, primary screen, imaging, HUVEC, TNFa stimulus, immunofluorescence. hit rate 0.48% among 95,000. HUVEC TNFa-induced VCAM-1 immunofluorescence, high-content imaging. inhibition, % at 2 µM;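 active = inhibition above the batch mean plus 3 SD, with images confirmed as a hit by eye, cut at about 37% in these data; inconclusive = inhibition above that limit but hit not confirmed in images; inactive = inhibition not above that limit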
IL1B NFkB inh = inhibitors of IL-1B driven NFkB p65 nuclear import, primary screen, imaging, HUVEC, IL-1B stimulus, high-content imaging | HUVEC IL-1B NFkB p65 nuclear translocation imaging | inhibition, % at 2 µM | hit rate 0.43% among 94,000;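 active = inhibition above about 30% together with a positive call from visual inspection of the well image, limit read from the data; inconclusive = inhibition above a set limit but visual check negative; inactive = inhibition not above a set limit, visual check negative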;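 also: nuclear over cytoplasmic p65 intensity ratio measured by imaging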
IL1B NFkB pot = enhancers of NFkB p65 translocation in HUVEC – imaging, IL-1B stimulus, high-content imaging, primary screen; hit rate 0.3% among 94,000; AID 819, 2007; HUVEC IL-1B NFkB p65 nuclear translocation imaging; activation, % at 2 µM;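 active = activation above 40%, about the mean plus 3 SD, also judged a hit on visual image review; inconclusive = activation above 40% but not a hit on visual review; inactive = activation not above 40% and no visual hit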;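 also: percent activation is computed from the nuclear over cytoplasmic p65 intensity ratio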
HUVEC tox IL1B = cytotoxicity in IL-1B stimulated HUVEC, primary screen, cytotoxicity control for IL-1B NFkB translocation project, imaging, Hoechst nuclear count, IL-1B stimulus. hit rate 0.41% among 94,000. HUVEC cell count loss. cell count reduction, % at 2 µM. AID 845, 2007;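 active = cell count reduction more than 3 SD above the screen-wide mean, cut at about 70% in these data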
Numbers stand for hits; n = inactive; u = inconclusive; x = not tested or not shown.

SMILES	TNFa cytotox	E-sel TNF inh	VCAM1 TNFa inh	IL1B NFkB inh	IL1B NFkB pot	HUVEC tox IL1B
O=C1c2ccccc2C(=O)N1CCCN1CCN(CCCN2C(=O)c3ccccc3C2=O)CC1	n	n	n	98	n	89
O=C(Nc1nnc(C2CCCC2)s1)C1CCC1	n	n	n	n	40.1	n
Cc1ccc(-n2[nH]c(C)c(/C=N/NC(=O)c3ccc([N+](=O)[O-])cc3)c2=O)c(C)c1	x	n	x	x	x	x
Cc1ccc(C)c2[nH]c(=O)c(CCNC(=O)c3ccc(Br)o3)cc12	n	n	n	42.8	n	n
COc1ccc(C(=O)N(Cc2ccccc2)Cc2cc3cc4c(cc3[nH]c2=O)OCCO4)cc1	n	n	n	72	n	n
O=C(Cn1ncc2c1-c1ccccc1OC2)N1CCc2ccccc21	n	x	n	n	n	n
Cc1cc(C)c(NC(=O)c2cc(=O)c3ccccc3o2)c(C)c1	x	n	x	x	x	x
O=c1c2ccccc2nc(SCc2ccncc2)n1CC1CCCO1 (stereo unspecified)	x	n	x	x	x	x
COC(=O)[C@H](C)NC(=O)NC1CCN(Cc2ccccc2)CC1	n	n	n	n	n	82.9
CCCCCn1c(CN2CCN(Cc3ccccc3)CC2)nc2c1c(=O)n(C)c(=O)n2C	n	100	n	n	n	n
c1ccc(-c2nc(NCc3cccnc3)c3oc4ccccc4c3n2)cc1	n	n	n	n	n	n
O=C(NC1CCS(=O)(=O)C1)c1cccnc1 (stereo unspecified)	x	n	x	x	x	x
O=C(CSc1n[nH]c(=O)n1C1CC1)Nc1cc(Cl)ccc1Oc1ccccc1	n	n	n	n	n	n
Cc1nnc(C)c2c(C)n(C(C)c3ccccc3)c(C)c12 (stereo unspecified)	n	n	n	n	n	n
O=C(NCCOC(=O)c1ccncc1)c1ccccc1	n	n	n	n	n	n
CCC(=O)N1c2ccc(S(=O)(=O)CCC(=O)NC3CCCC3)cc2CC1C (stereo unspecified)	n	n	n	n	n	n
COC(=O)CN1C(=O)CSc2ncccc21	n	x	n	n	52	n
O=C(COC(=O)Cc1cccc(C(F)(F)F)c1)Nc1ccc2c(c1)OCCO2	x	n	x	x	x	x
N#CC(C(=O)OC1CCCCC1)c1nc2ccccc2nc1N1CCCCC1 (stereo unspecified)	n	n	n	n	n	n
Clc1ccc(-n2ncc3c(NCc4ccco4)ncnc32)cc1	x	n	x	n	u	n
CCC(SCC(=O)OC)C(=O)Nc1nnc(C(C)C)s1 (stereo unspecified)	n	67	n	n	n	n
Cn1c(CCNC(=O)c2cccs2)nnc1SCC(=O)Nc1nc(-c2ccccc2)cs1	n	n	n	n	n	n
COC(=O)c1cn(NC(=O)c2ccc(OC)c(OC)c2)c(=O)c2ccccc12	n	x	n	39.0	n	n
Cc1ccc2nc(/C(C#N)=C\c3ccc([N+](=O)[O-])o3)[nH]c2c1	n	n	n	38	n	n
CN1CCN/C1=C(/C(Cl)=C(Cl)Cl)[N+](=O)[O-]	x	n	x	x	x	x
SMILES	TNFa cytotox	E-sel TNF inh	VCAM1 TNFa inh	IL1B NFkB inh	IL1B NFkB pot	HUVEC tox IL1B
CCOC(=O)Cc1csc(NC(=O)C(NC(=O)C2CCCCC2)C(C)C)n1 (stereo unspecified)	x	n	x	x	x	x
Cc1cc(=O)oc2cc(OCC(=O)NCc3ccco3)ccc12	n	n	n	n	n	n
Cc1ccc(C2CC(=O)N(c3ccc(F)cc3)C3=C2C(=O)CCC3)cc1 (stereo unspecified)	n	100	n	n	n	n
CCCCOC(=O)CCn1c(=S)oc2ccccc21	n	66	n	n	n	n
CCOC(=O)c1ccc(CC2S/C(=C(\C#N)C(C)=O)NC2=O)cc1 (stereo unspecified)	n	n	n	n	n	n
CCOc1ccc(N(CC)S(=O)(=O)c2ccc3c(c2)n(C)c(=O)c(=O)n3C)cc1	n	x	n	n	n	n
CCCC(=O)N=C1SC2CS(=O)(=O)CC2N1c1ccc(CC)cc1 (stereo unspecified)	n	x	n	n	n	n
Cc1csc(NC(=O)c2nc(-c3ccccc3)n(-c3ccccc3)n2)n1	x	n	x	x	x	x
CN(C)Cc1nc2c(c(=O)[nH]1)C1(CCCCC1)Cc1ccccc1-2	n	x	n	n	n	n
Cc1nc2ncnn2c(C)c1CCC(=O)NCc1ccccc1	n	62	n	n	n	n
COc1cccc(C(=O)Nc2cccc(-c3nc4ncccc4o3)c2C)c1	n	x	94	n	n	n
O=C(CNS(=O)(=O)c1cccc2nsnc12)NCc1ccc(Cl)cc1	x	n	x	x	x	x
COC(=O)c1[nH]c2cc(OC)ccc2c1NC(=O)CN1CCC(C(N)=O)CC1	x	n	x	x	x	x
CC[C@H](C)[C@@H]1NC(=O)c2cc([N+](=O)[O-])cc(I)c2NCC[C@@H](C(N)=O)NC(=O)[C@H](CCCN=C(N)N)NC1=O	x	83	x	x	x	x
COc1ccc(CN2CCCCC2C(=O)Nc2ccc(OC)c(OCC(C)C)c2)cc1OC (stereo unspecified)	n	n	97	n	n	n
COc1ccc(NS(=O)(=O)c2cc(C)ccc2NC(=O)c2cc(C)oc2C)cc1	n	n	44.4	n	n	n
Cc1ccc(Cl)cc1N1CCN(S(=O)(=O)c2ccc3c(c2)oc(=O)n3C)CC1	n	n	n	n	u	n
CCc1c(C)nc2ncnn2c1N1CCCC(C(=O)Nc2ccc(NC(C)=O)cc2)C1 (stereo unspecified)	n	n	n	n	n	n
O=C(O)Cc1ccc(NC(=O)C2CC=CCC2C(=O)O)cc1 (stereo unspecified)	n	n	55	n	n	n
COC(=O)c1[nH]c2cc(OC)ccc2c1NC(=O)CN1CCC(C(N)=O)(N2CCCCC2)CC1	n	n	50	n	n	n
O=C(NNS(=O)(=O)c1ccc(Br)cc1)c1ccncc1	n	n	n	35	n	n
c1ccc(Nc2nc3ccccc3n3cnnc23)cc1	x	87	x	x	x	x
CCOc1cc(C2C(C(=O)c3ccc(C)o3)=C(O)C(=O)N2CCc2ccccc2)ccc1O (stereo unspecified)	n	n	n	47.2	n	n
Cc1ccccc1-n1ncc2c(SCC(=O)NCc3cccs3)ncnc21	n	n	n	n	104.6	n
COc1ccc(/C(O)=C2/C(=O)C(=O)N(CCN(C)C)C2c2ccc(C)cc2)cc1Cl (stereo unspecified)	n	n	n	n	n	n
SMILES	TNFa cytotox	E-sel TNF inh	VCAM1 TNFa inh	IL1B NFkB inh	IL1B NFkB pot	HUVEC tox IL1B
CC(C)NC(=O)c1cc2nc(-c3ccco3)cc(C(F)(F)F)n2n1	n	n	n	n	n	n
COC(=O)Cc1c(C(=O)OC)nnn1-c1cccc(C(F)(F)F)c1	x	n	x	x	x	x
Cc1ccc2oc(=O)n(CCCOc3ccccc3)c2c1	n	68	n	n	n	n
COc1ccc(NC(=O)C(Cl)=C(Cl)Cl)cn1	x	n	x	x	x	x
COc1cc(CC(=O)Oc2ccc3c(c2)OCO3)cc(OC)c1OC	x	91	x	n	n	n
COC(=O)c1ccc(S(=O)(=O)N2C3CCC2CC(NC(=O)C2CC2)C3)cc1 (stereo unspecified)	n	n	n	n	n	84.5
COc1cc2c(O)c3c(c(-c4ccc5c(c4)OCO5)c2cc1OC)C(=O)OC3	n	x	91	n	n	n
Clc1ccccc1Sc1cnc2ccccc2n1	n	n	n	36	n	n
C=CCSc1nc2ccccc2n1C(=O)/C=C/c1ccc(OC)c(OC)c1	n	n	n	n	n	n
